Results taken from PubChem BioAssay (NCATS).
Inconclusive results are not listed. The source made the active and inactive calls. Calls follow the shape of the dose curve; as a rule, active = well fitted curve in the direction sought with a large enough effect; inconclusive = small, poorly fitted or top-dose-only effect, or another doubt; inactive = no such curve, though single readings can be large; an effect the other way counts as inactive or inconclusive.

assay: Quantitative High-Throughput drug screen in 47 multiple myeloma cell lines against the NCATS MIPE library collection: KHM11_PLB cell viability assay (AID 1918962); conditions: KHM11 myeloma cell viability, CellTiter-Glo ATP luminescence, 48 h; series mostly up to 45.8 µM; also: nearly all actives have a fitted effect of over 35% in size
Method in brief: (§1)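 Myeloma cells (500 per well) were exposed to MIPE 4.0 compounds by pin transfer and incubated 48 hours at 37C, 5% CO2. Viability was read as ATP by CellTiter-Glo luminescence, normalised to DMSO (100%) and media-only (0%) wells.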
Potency is read from the fitted curve at half-maximal effect.

Compound | Potency
CC(C)(C)c1cc(C=C(C#N)C#N)cc(Br)c1O | 14.8 µM (active)
Cc1c(C(=O)c2cccc3ccccc23)c2cccc3c2n1[C@H](CN1CCOCC1)CO3 | 16.6 µM (active)
C[C@]12CC[C@H]3[C@@H](CCC4=CC(=O)CC[C@@]43C)[C@H]1CC[C@H]2O | inactive
C[C@]12CC[C@H](O)CC1=CC[C@H]1[C@H]3CCC(=O)[C@@]3(C)CC[C@@H]12 | 14.8 µM (active)

assay: Quantitative High-Throughput drug screen in 47 multiple myeloma cell lines against the NCATS MIPE library collection: JIM3_ECACC cell viability assay (AID 1918963; also: nearly all actives have a fitted effect of over 35% in size); conditions: JIM3 myeloma viability, CellTiter-Glo ATP, 48 h; series mostly up to 45.8 µM
Method in brief: as §1

Compound | Potency
c1ccc(CCCN2CCN(CCOC(c3ccccc3)c3ccccc3)CC2)cc1 | 20.9 µM (active)
O=C1CCC[C@@H]2[C@H]3CCCN4CCC[C@@H](CN12)[C@@H]34 | inactive
CC(=O)Nc1ccc(OC[C@](C)(O)C(=O)Nc2ccc([N+](=O)[O-])c(C(F)(F)F)c2)cc1 | inactive
COC1=C[C@@H]2[C@@H]3Cc4ccc(OC)c(O)c4[C@]2(CCN3C)CC1=O | 9.35 µM (active)
Clc1ccccc1C(c1ccccc1)(c1ccccc1)n1cccn1 | inactive
CCCCCC[C@H]1C(=O)O[C@H](C)[C@H](NC(=O)c2cccc(NC=O)c2O)C(=O)O[C@@H](C)[C@@H]1OC(=O)CC(C)C | 0.0469 µM (active)
CC1=NN=C(c2ccc(N)cc2)c2cc3c(cc2C1)OCO3 | inactive
O=[N+]([O-])c1ncc[nH]1 | inactive
COc1ccc(C(=O)c2c(C)n(CCN3CCOCC3)c3cc(I)ccc23)cc1 | 13.2 µM (active)
CC(O)=C(C#N)C(=O)Nc1cc(Br)ccc1Br | inactive
C[C@]12CC[C@@H]3[C@@H](CCC4=CC(=O)CC[C@@H]43)[C@@H]1CC[C@@H]2OC(=O)CCc1ccccc1 | inactive
CC(C)(C)c1cc(C=C(C#N)C#N)cc(Br)c1O | 16.6 µM (active)
Cc1c(C(=O)c2cccc3ccccc23)c2cccc3c2n1[C@H](CN1CCOCC1)CO3 | 23.5 µM (active)
C[C@]12CC[C@H]3[C@@H](CCC4=CC(=O)CC[C@@]43C)[C@H]1CC[C@H]2O | inactive
C[C@]12CC[C@H](O)CC1=CC[C@H]1[C@H]3CCC(=O)[C@@]3(C)CC[C@@H]12 | inactive

assay: Quantitative High-Throughput drug screen in 47 multiple myeloma cell lines against the NCATS MIPE library collection: JIM1_ECACC cell viability assay (AID 1918964); conditions: JIM1 myeloma viability, CellTiter-Glo ATP luminescence, 48 h; series mostly up to 45.8 µM
Method in brief: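 Approved and investigational drugs from MIPE 4.0 were added by pin tool to 500 cells per well. After 48 hours at 37C, ATP-based CellTiter-Glo luminescence indicated remaining viability.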

Compound | Potency
N=c1c2c(-c3ccccc3)c(-c3ccccc3)n(Cc3ccccc3)c2ncn1C1CCC(O)CC1 (stereo not drawn) | 0.833 µM (active)
O=C1CCC[C@@H]2[C@H]3CCCN4CCC[C@@H](CN12)[C@@H]34 | inactive
CCCC[N+]1(C)[C@H]2CC(OC(=O)[C@H](CO)c3ccccc3)C[C@H]1[C@H]1O[C@H]12 (stereo partly drawn) | inactive
Clc1ccccc1C(c1ccccc1)(c1ccccc1)n1cccn1 | inactive
CCNC(=O)CC1N=C(c2ccc(Cl)cc2)c2cc(OC)ccc2-n2c(C)nnc21 (stereo not drawn) | 16.6 µM (active)
CCCCCC[C@H]1C(=O)O[C@H](C)[C@H](NC(=O)c2cccc(NC=O)c2O)C(=O)O[C@@H](C)[C@@H]1OC(=O)CC(C)C | 0.372 µM (active)
COC[C@H]1OC(=O)c2coc3c2[C@@]1(C)C1=C(C3=O)[C@@H]2CC[C@H](O)[C@@]2(C)C[C@@H]1OC(C)=O | 1.48 µM (active)
C[C@]12Cc3cn[nH]c3C[C@@H]1CC[C@@H]1[C@H]2CC[C@@]2(C)[C@H]1CC[C@]2(C)O | inactive
COc1ccc(C(=O)c2c(C)n(CCN3CCOCC3)c3cc(I)ccc23)cc1 | 11.8 µM (active)
CC[C@H]1C=CC=CC[C@@H](C)[C@H](O)[C@@](C)(O)C(=O)[C@@H](C)[C@H](O)[C@@H](C)C(=O)[C@@H](C)[C@H](O)[C@@H](C)C=CC(=O)O[C@@H]2[C@@H](C)[C@H](CC1)O[C@]1(CC[C@H](C)[C@H](C[C@@H](C)O)O1)[C@H]2C | 0.001 µM (active)
C[C@]12CC[C@H]3[C@@H](CCC4=CC(=O)CC[C@@]43C)[C@H]1CC[C@H]2O | inactive
C[C@]12CC[C@H](O)CC1=CC[C@H]1[C@H]3CCC(=O)[C@@]3(C)CC[C@@H]12 | 0.418 µM (active)

assay: Quantitative High-Throughput drug screen in 47 multiple myeloma cell lines against the NCATS MIPE library collection: INA6_PLB cell viability assay (AID 1918965; also: nearly all actives have a fitted effect of over 55% in size); conditions: INA6 myeloma viability, CellTiter-Glo ATP luminescence, 48 h; series mostly up to 45.8 µM
Method in brief: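 CellTiter-Glo ATP luminescence gave viability after 48 h compound treatment at 37C of 500 multiple myeloma cells per well. Normalisation used DMSO-only wells as 100% and media-only wells as 0% viability; primary qHTS of approved and investigational drugs.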

Compound | Potency
c1ccc(CCCN2CCN(CCOC(c3ccccc3)c3ccccc3)CC2)cc1 | 20.9 µM (active)
N=c1c2c(-c3ccccc3)c(-c3ccccc3)n(Cc3ccccc3)c2ncn1C1CCC(O)CC1 (stereo not drawn) | 0.209 µM (active)
O=C1CCC[C@@H]2[C@H]3CCCN4CCC[C@@H](CN12)[C@@H]34 | inactive
CC(C)(O)C(=O)Nc1ccc([N+](=O)[O-])c(C(F)(F)F)c1 | 7.43 µM (active)
CCCC[N+]1(C)[C@H]2CC(OC(=O)[C@H](CO)c3ccccc3)C[C@H]1[C@H]1O[C@H]12 (stereo partly drawn) | 2.35 µM (active)
COC1=C[C@@H]2[C@@H]3Cc4ccc(OC)c(O)c4[C@]2(CCN3C)CC1=O | 8.33 µM (active)
C=C1C[C@H]2[C@H]3CCC(=O)[C@@]3(C)CC[C@@H]2[C@@]2(C)C=CC(=O)C=C12 | 20.9 µM (active)
Clc1ccccc1C(c1ccccc1)(c1ccccc1)n1cccn1 | inactive
CN[C@@H]1Cc2cccc3[nH]c(=O)n(c23)C1 | inactive
CCNC(=O)CC1N=C(c2ccc(Cl)cc2)c2cc(OC)ccc2-n2c(C)nnc21 (stereo not drawn) | 6.62 µM (active)
CCCCCC[C@H]1C(=O)O[C@H](C)[C@H](NC(=O)c2cccc(NC=O)c2O)C(=O)O[C@@H](C)[C@@H]1OC(=O)CC(C)C | 0.0833 µM (active)
CC=C(C)C(=O)O[C@H]1C(C)=C2[C@@H]3OC(=O)[C@@](C)(O)[C@@]3(O)[C@@H](OC(=O)CCC)C[C@](C)(OC(C)=O)[C@@H]2[C@@H]1OC(=O)CCCCCCC | 0.0935 µM (active)
N#C[C@H](O[C@@H]1O[C@H](CO[C@@H]2O[C@H](CO)[C@H](O)[C@H](O)[C@H]2O)[C@H](O)[C@H](O)[C@H]1O)c1ccccc1 | 13.2 µM (active)
CN1CCN(c2ccc([N+](=O)[O-])c3no[n+]([O-])c23)CC1 | 13.2 µM (active)
CC1=NN=C(c2ccc(N)cc2)c2cc3c(cc2C1)OCO3 | inactive
c1cc2c(cc1[C@H]1OC[C@H]3[C@H]1CO[C@H]3c1ccc3c(c1)OCO3)OCO2 | inactive
COC[C@H]1OC(=O)c2coc3c2[C@@]1(C)C1=C(C3=O)[C@@H]2CC[C@H](O)[C@@]2(C)C[C@@H]1OC(C)=O | 1.18 µM (active)
C[C@]12Cc3cn[nH]c3C[C@@H]1CC[C@@H]1[C@H]2CC[C@@]2(C)[C@H]1CC[C@]2(C)O | inactive
O=C(NCC1CCOCC1)c1cnc(Nc2ccc(Cl)cc2Cl)nc1C(F)(F)F | 18.7 µM (active)
COc1ccc(C(=O)c2c(C)n(CCN3CCOCC3)c3cc(I)ccc23)cc1 | 8.33 µM (active)
C=C[C@@H]1CN2CCC1C[C@H]2[C@H](O)c1ccnc2ccccc12 (stereo partly drawn) | 20.9 µM (active)
C[C@H]1CCCC=CC2C[C@H](O)C[C@@H]2[C@H](O)C=CC(=O)O1 (stereo partly drawn) | inactive
CC(C)(C)c1cc(C=C(C#N)C#N)cc(Br)c1O | 4.18 µM (active)
CC[C@H]1C=CC=CC[C@@H](C)[C@H](O)[C@@](C)(O)C(=O)[C@@H](C)[C@H](O)[C@@H](C)C(=O)[C@@H](C)[C@H](O)[C@@H](C)C=CC(=O)O[C@@H]2[C@@H](C)[C@H](CC1)O[C@]1(CC[C@H](C)[C@H](C[C@@H](C)O)O1)[C@H]2C | 0.0132 µM (active)
Cc1c(C(=O)c2cccc3ccccc23)c2cccc3c2n1[C@H](CN1CCOCC1)CO3 | 23.5 µM (active)
C[C@]12CC[C@H]3[C@@H](CCC4=CC(=O)CC[C@@]43C)[C@H]1CC[C@H]2O | inactive
O=C(Oc1ccc([N+](=O)[O-])cc1)N1CCC(C(O)(c2ccc3c(c2)OCO3)c2ccc3c(c2)OCO3)CC1 | 10.5 µM (active)
